Consider four compounds from PubChem BioAssay.

Structures are written as SMILES. “And” between values parts separate entries of the source, which are not always exact repeats. Equal entries are not always repeated. The source made the active and inactive calls.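 How the source made its calls, unless noted: active means z-score of at least 1.8 in each of two replicates, scored against plate mean and spread of sample wells; inactive means the rest.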

One may read the inhibition as the relative decrease from the control value, in per cent. The viability is a read-out of living cells in per cent, often relative to untreated cells.

Experiment [1] can be described thus: yeast 75Q aggregation reduction – 75Q-TubU reporter (AID 1593). The settings on record: Yeast 75Q polyglutamine aggregation reporter.
Experiment [2] can be described thus: blockers of cytochrome c efflux from mitochondria – biochemical, purified mitochondria (AID 1603).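 Further: mouse liver mitochondria challenged with calcium chloride; signal normalized to the plate average as 100%.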 The settings on record: stronger effect = lower value.
Experiment [3] can be described thus: polyglutamine aggregate formation blockers (AID 1604). The note with it: polyglutamine-induced protein aggregation inhibition assay; stronger effect = higher value; tested at 2.5 µM.
Experiment [4] can be described thus: Wnt pathway potentiators raising nuclear beta-catenin – imaging, WNT3A-conditioned medium, mouse C2C12, NPC library, primary screen (AID 1117326; in the data active means nuclear beta-catenin stimulation mostly above about 4.2%, no sharp cut-off; inactive means mostly below about 10%). The note with it: stronger effect = higher value.
Experiment [5] can be described thus: stimulators of insulin release from INS-1E, primary screen, cell-based, 5 mM glucose, NPC library (AID 1117329;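 active means compound raises insulin release from rat beta cells at 5 mM glucose, no numeric limit stated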). The settings on record: rat INS-1E insulin secretion, at 10 µM, stronger effect = higher value.
The nature of experiment [6]: growth inhibition of GSK3B-pretreated HCT116 cells – cell-based, CellTiter-Glo, 0.2 to 20 µM (AID 1117336;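 active means compounds lowering colon cancer cell viability after pretreatment blocking the GSK3B kinase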). The settings on record: HCT116 viability after GSK3B inhibitor, at 20 µM, stronger effect = higher value. Background: In ATP-based viability assays light output follows the ATP content of the culture.
A short description of experiment [7]: inhibition of endothelial tube formation, primary screen, imaging, VEGF stimulated, CD31 staining, tube area, NPC library (AID 1117340;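 active means compound that reduces growth-factor-driven endothelial tube area in a mixed cell culture, no cutoff stated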). The note with it: VEGF-stimulated ADSC/ECFC co-culture, at 10 µM, stronger effect = higher value.
Experiment [8] can be described thus: GLP1 release stimulators, primary, NCI-H716, NPC library (AID 1117341;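 active means compound raises GLP1 secretion from the human gut endocrine cells, with no numeric limit stated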). The note with it: NCI-H716 cells, at 10 µM, stronger effect = higher value.
A short description of experiment [9]: HCT116 colon cancer cell growth inhibition, primary screen, CellTiter-Glo luminescence, NPC library (AID 1117342;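 active means compounds that lower survival of HCT116 colon cancer cells in the luminescence readout, no numeric limit stated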). The note with it: at 20 µM (top of the series).
The nature of experiment [10]: reduced SW480 viability measured with CellTiter-Glo, NPC library, primary (AID 1117343;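 active means compounds that lower viability of the colon cancer cells in the luminescence readout, with no numeric limit stated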). The settings on record: CellTiter-Glo luminescence; at 20 µM (top of the series).
Experiment [11] can be described thus: NPC library primary testing for decreased DLD-1 cell viability via CellTiter-Glo (AID 1117346;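 active means compounds that lower survival of DLD-1 colon cancer cells in the luminescence readout, no cutoff given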). The settings on record: DLD-1 viability, CellTiter-Glo luminescence; at 20 µM (top of the series).
In experiment [12] the target is 6-phosphogluconate dehydrogenase, decarboxylating (Homo sapiens) (UniProt P52209). Description: inhibition of human phosphogluconate dehydrogenase – biochemical, recombinant enzyme, NADPH absorbance, primary screen (AID 1159550;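 active means at least 20% inhibition of 6-phosphogluconate dehydrogenase activity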). The note with it: recombinant 6PGD, NADPH absorbance 341 nm; at 10 µM; stronger effect = higher value.
Experiment [13] in a line: EMT-state selective cytotoxicity in co-culture – imaging, PC-3E GFP, TEM4-18 mCherry, primary screen (AID 1345086;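 active means compounds killing one labelled cell type while sparing the other, by normalised counts and ratio limits, not self-fluorescent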;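 on all read-outs here: cells exposed to compound for 72 h before imaging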;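 on red/green cell ratio (normalised): normalised mesenchymal count divided by normalised epithelial count so high means epithelial killing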). The settings on record: PC-3E GFP / TEM4-18 mCherry co-culture, imaging cell counts, at 1 µM; for red/green cell ratio (normalised): actives lie on both sides.
Experiment [14] deals with Aerobactin synthetase IucA (Klebsiella pneumoniae hvKP1). Description: IucA enzyme inhibition, primary screen, biochemical, Spectrum library (AID 1346200; call rule not given here;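 further: 100% = wells without compound and 0% = wells lacking enzyme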). The settings on record: malachite green pyrophosphate, A620, at 8 µM, stronger effect = lower value.
Experiment [15] can be described thus: MELAS cybrid and Rieske KO viability enhancers – cell-based, MELAS cybrids, Rieske KO mouse fibroblasts, CellTiter-Glo, primary screen (AID 1508586;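 active means mean z-score across replicates of 1.96 or higher in either the MELAS or the Rieske mutant cell line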;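 further: z relative to plate mean and SD of compound and empty wells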). The settings on record: low glucose.
The target in experiment [16] is NAD(+) hydrolase SARM1 (Homo sapiens) (UniProt Q6SZW1). The experiment can be described thus: blocking NAD cleavage by SARM1 SAM-TIR – cell lysate, NAD-Glo luminescence (AID 1508614;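 active means compound whose remaining NAD level is above about 45 nM, limit read from the data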). The settings on record: SAM-TIR HEK293T lysate NADase, at 1 µM, stronger effect = higher value.
The target in experiment [17] is Mitogen-activated protein kinase 7 (Homo sapiens) (UniProt Q13164). Description: Gal4-ERK5 driven luciferase induction – cell-based, HTS, primary screen (AID 1508626;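 active means luciferase signal above three times the same-plate solvent-only control wells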;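 further: luciferase driven by Gal4-ERK5 fusion binding five Gal4 sites before minimal TATA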). The note with it: HeLa Gal4-ERK5 transactivation, 18 h, at 5 µM, stronger effect = higher value.
A short description of experiment [18]: galactose survival enhancers in mitochondrial complex I cybrids – cell-based, galactose medium, ATP luminescence, primary screen (AID 1645843).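 Further: positive z means more ATP and so rescue of galactose-driven cybrid death.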 The settings on record: complex I mutant cybrid cells, 72 h, stronger effect = higher value.
Experiment [19] is described as follows: P. berghei load reduction in hepatocytes – cell-based, HepG2, luciferase luminescence, HepG2 viability, primary screen (AID 624349; in the data active means parasite load remaining mostly below about 12%, no sharp cut-off; inactive means mostly above about 10%;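 further: 100% = mean of DMSO negative control wells on the same plate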). The note with it: P. berghei liver stage in HepG2, luciferase luminescence, concentration not given here; parasite load remaining: stronger effect = lower value; viability: measured here: HepG2 viability without parasites.
A short description of experiment [20]: viability loss with induced miR-34 in A549 – imaging, A549 dox-inducible miR-34, nuclei and caspase counts, primary screen (AID 1347080;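 active means compounds whose cell count with miR-34 switched on is under 0.7 times the count with it off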). The settings on record: A549 miR-34 inducible, Hoechst nuclei count, 48 h.
[21] abbreviates: measured here: epithelial PC-3E GFP cell survival.
Setting [22] is: measured here: mesenchymal TEM4-18 mCherry cell survival.
[23] abbreviates: MELAS cybrid survival, CellTiter-Glo 48 h, stronger effect = higher value.
Setting [24] is: Rieske KO mouse fibroblast survival, CellTiter-Glo 72 h.
Setting [25] is: measured here: relative caspase fold change +Dox/-Dox.
Where [26] appears, read: measured here: total cells with miR-34 induction, stronger effect = lower value.
The mark [27] stands for this setting: measured here: total cells without miR-34 induction.

Chain of Mitogen-activated protein kinase 7 (Homo sapiens) (Q13164 whole entry, looked up, the tested form may be a part): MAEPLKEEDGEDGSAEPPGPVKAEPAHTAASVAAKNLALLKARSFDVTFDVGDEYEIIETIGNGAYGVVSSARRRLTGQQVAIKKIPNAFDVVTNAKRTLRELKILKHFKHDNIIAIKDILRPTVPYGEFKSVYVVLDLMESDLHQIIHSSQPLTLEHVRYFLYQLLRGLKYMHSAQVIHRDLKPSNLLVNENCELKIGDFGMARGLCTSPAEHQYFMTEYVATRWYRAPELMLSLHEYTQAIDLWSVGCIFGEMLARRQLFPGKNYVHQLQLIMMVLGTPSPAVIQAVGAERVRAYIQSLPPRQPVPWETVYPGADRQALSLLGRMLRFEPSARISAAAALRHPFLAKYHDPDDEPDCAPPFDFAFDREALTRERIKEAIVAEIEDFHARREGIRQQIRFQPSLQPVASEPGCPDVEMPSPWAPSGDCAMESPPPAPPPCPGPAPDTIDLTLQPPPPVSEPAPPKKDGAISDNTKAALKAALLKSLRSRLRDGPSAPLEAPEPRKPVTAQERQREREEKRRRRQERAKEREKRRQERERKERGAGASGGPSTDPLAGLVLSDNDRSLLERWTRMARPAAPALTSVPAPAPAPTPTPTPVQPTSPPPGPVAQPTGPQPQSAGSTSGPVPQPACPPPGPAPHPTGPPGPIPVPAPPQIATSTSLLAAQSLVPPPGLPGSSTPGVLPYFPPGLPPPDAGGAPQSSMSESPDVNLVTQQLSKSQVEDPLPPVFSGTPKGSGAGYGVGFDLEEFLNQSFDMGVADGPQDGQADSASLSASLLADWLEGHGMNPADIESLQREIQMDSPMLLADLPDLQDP
Chain of 6-phosphogluconate dehydrogenase, decarboxylating (Homo sapiens) (P52209 whole entry, looked up): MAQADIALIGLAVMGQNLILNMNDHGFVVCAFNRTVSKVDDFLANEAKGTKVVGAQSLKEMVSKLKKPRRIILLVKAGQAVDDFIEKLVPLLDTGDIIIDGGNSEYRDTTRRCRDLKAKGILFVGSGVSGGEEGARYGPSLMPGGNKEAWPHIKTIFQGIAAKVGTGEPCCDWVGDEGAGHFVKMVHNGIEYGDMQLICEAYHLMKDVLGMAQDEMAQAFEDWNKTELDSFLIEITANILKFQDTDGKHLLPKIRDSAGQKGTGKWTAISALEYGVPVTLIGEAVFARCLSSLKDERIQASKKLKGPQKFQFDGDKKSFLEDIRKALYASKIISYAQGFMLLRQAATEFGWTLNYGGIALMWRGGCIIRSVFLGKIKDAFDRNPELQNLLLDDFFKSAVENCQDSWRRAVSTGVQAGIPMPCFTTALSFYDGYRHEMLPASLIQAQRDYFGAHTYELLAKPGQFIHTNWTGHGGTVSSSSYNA
Chain of NAD(+) hydrolase SARM1 (Homo sapiens) (Q6SZW1 whole entry, looked up, the tested form may be a part): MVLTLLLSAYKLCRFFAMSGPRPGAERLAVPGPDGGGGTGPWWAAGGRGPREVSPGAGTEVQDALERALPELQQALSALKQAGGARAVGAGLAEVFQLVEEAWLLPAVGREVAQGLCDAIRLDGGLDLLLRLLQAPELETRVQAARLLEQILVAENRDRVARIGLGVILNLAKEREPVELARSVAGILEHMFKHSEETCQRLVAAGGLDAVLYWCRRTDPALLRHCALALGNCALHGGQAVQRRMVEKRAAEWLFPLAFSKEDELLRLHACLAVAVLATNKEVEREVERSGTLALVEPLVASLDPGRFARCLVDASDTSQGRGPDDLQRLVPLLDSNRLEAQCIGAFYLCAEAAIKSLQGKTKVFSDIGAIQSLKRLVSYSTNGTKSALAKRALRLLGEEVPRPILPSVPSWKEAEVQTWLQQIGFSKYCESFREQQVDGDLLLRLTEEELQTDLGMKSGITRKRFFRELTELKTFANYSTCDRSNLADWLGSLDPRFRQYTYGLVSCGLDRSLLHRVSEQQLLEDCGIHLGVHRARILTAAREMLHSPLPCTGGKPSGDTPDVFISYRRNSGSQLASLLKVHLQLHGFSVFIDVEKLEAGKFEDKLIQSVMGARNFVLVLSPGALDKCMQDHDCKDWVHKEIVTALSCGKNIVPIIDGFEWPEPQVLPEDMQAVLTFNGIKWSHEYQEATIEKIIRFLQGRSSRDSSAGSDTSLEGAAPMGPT

In the case of `CCC1(c2ccc(N)cc2)CCC(=O)NC1=O` (centres undefined), in experiment [1], the score was 1.07. In [2], the cytochrome c release ratio came out at 0.66. Besides, the inhibition of aggregation in experiment [3] is -9.29%. The nuclear beta-catenin stimulation in experiment [4] (at 10 µM) was -0.3% (inactive); in experiment [4] (stimulation, at 2 µM), -0.3%. Further, in experiment [5], the insulin secretion stimulation is -2.7% (inactive). The viability decrease in experiment [6] is -4.4% (inactive). In experiment [7], the tube area decrease is 14.2% (inactive). In experiment [8], the GLP1 secretion stimulation is 4.2% (inactive). Further, in experiment [9], the inhibition of viability is -0.6% (inactive). Besides, the viability decrease (inhibition) was 45.3% (inactive) in experiment [10] and 10% (inactive) in [11]. Moreover, the inhibition in experiment [12] was 13.3% (inactive). Besides, in [13], the red/green cell ratio (normalised) is 0.89 (inactive). In addition, the figures for the normalised cell number in experiment [13] (setting [21]) and in experiment [13] (setting [22]) were 1.36 and 1.2, respectively. The activity remaining in experiment [14] was 112% (inactive). Further, the z-score in experiment [15] (setting [23]) is -0.397 (inactive) and 0.19 (inactive) and 0.162 (inactive); in [15] (setting [24]), -0.0248 and -0.0255 and -0.773; in experiment [18], 0.24 (inactive) and 0.82 (inactive) and 0.775 (inactive). The remaining NAD in experiment [16] was 10 nM (inactive). For the same compound, the luciferase signal in experiment [17] was 56 AU (inactive).
For `N[C@@H](Cc1ccc(N(CCCl)CCCl)cc1)C(=O)O`, the score in [1] turned out to be 1.14. Moreover, in [2], the cytochrome c release ratio is 0.77. Also, the inhibition of aggregation in experiment [3] stood at 49.4%. Further, the parasite load remaining in [19] was 85.5% (inactive) and 46.9% (inactive). Moreover, the viability in experiment [19] is 102% and 79%. Besides, the nuclear beta-catenin stimulation is 5.3% (inactive) in [4] (at 10 µM) and -1.1% in experiment [4] (stimulation, at 2 µM). For the same compound, the insulin secretion stimulation in experiment [5] is -2.1% (inactive). Also, the viability decrease in experiment [6] is 57.9% (active). Moreover, the tube area decrease in experiment [7] is 89.6% (active). The GLP1 secretion stimulation in experiment [8] is 0.9% (inactive). The inhibition of viability in experiment [9] is 11.2% (inactive). The viability decrease (inhibition) in experiment [10] is 8.5% (inactive); in experiment [11], 8.7% (inactive). Besides, the inhibition in experiment [12] is -5.9% (inactive). The red/green cell ratio (normalised) in [13] is 0.83 (inactive). Also, the normalised cell number worked out at 0.94 in experiment [13] (setting [21]) and 0.77 in experiment [13] (setting [22]). Also, the activity remaining in [14] is 104% (inactive). The fold change was 0.909 (inactive) and 0.963 (inactive) in experiment [20] (stronger effect = lower value); 1.01 and 1.57 in experiment [20] (setting [25]). In addition, the cell count in [20] (setting [26]) is 3400 and 2500; in experiment [20] (setting [27]), 3740 and 2600. For the same compound, the z-score in [15] (setting [23]) is 0.0989 (inactive); in experiment [15] (setting [24]) it was -1.05; in [18], -1.76 (inactive). In addition, the remaining NAD in experiment [16] is 10 nM (inactive). In experiment [17], the luciferase signal is 40 AU (inactive).
For `C[C@H]1CNCCc2ccc(Cl)cc21`, the nuclear beta-catenin stimulation in experiment [4] (at 10 µM) is 2.8% (inactive); in experiment [4] (stimulation, at 2 µM), 0.8%. The insulin secretion stimulation in experiment [5] is 16.9% (inactive). Further, the viability decrease in experiment [6] is -1.35% (inactive). Also, in [7], the tube area decrease is -10.5% (inactive). For the same compound, in [8], the GLP1 secretion stimulation is 6.1% (inactive). In addition, in experiment [9], the inhibition of viability was 1.7% (inactive). Further, the viability decrease (inhibition) is 45.3% (inactive) in experiment [10] and 0.95% (inactive) in [11].
In the case of `CCC1(C2=NCCN2)Cc2ccccc2O1` (centres undefined), the parasite load remaining in experiment [19] was 40% (inactive). Further, the viability in experiment [19] is 95.5%. Moreover, the nuclear beta-catenin stimulation in [4] (at 10 µM) is 1.3% (inactive); in experiment [4] (stimulation, at 2 µM), -0.1%. In addition, in experiment [5], the insulin secretion stimulation is 3% (inactive). The viability decrease in [6] is -18.3% (inactive). Also, in experiment [7], the tube area decrease was 6.6% (inactive). Moreover, the GLP1 secretion stimulation in [8] is 2.2% (inactive). Further, the inhibition of viability in experiment [9] was 3.97% (inactive). Besides, the viability decrease (inhibition) in experiment [10] was 3% (inactive); in experiment [11] it was 0.7% (inactive). In experiment [12], the inhibition was 2.64% (inactive). In experiment [13] (counts scaled to control wells, 1 = unselective), the red/green cell ratio (normalised) is 0.88 (inactive). Also, the values for the normalised cell number in experiment [13] (setting [21]) and in [13] (setting [22]) were 1.21 and 1.07, respectively. The activity remaining in [14] is 92.2% (inactive). Also, the fold change is 0.923 (inactive) and 0.953 (inactive) and 0.905 (inactive) in experiment [20] (stronger effect = lower value); 1.9 and 0.731 and 1.02 in experiment [20] (setting [25]). Moreover, the cell count in experiment [20] (setting [26]) was 9860 and 8980 and 10100; in experiment [20] (setting [27]), 10700 and 9420 and 11200. Moreover, the z-score in experiment [15] (setting [23]) was -0.478 (inactive); in [15] (setting [24]) it was -0.349; in experiment [18] it was 0.21 (inactive) and 0.18 (inactive) and 0.695 (inactive). In addition, the remaining NAD in experiment [16] is 10 nM (inactive). Also, the luciferase signal in experiment [17] is 140 AU (inactive).
